Compound activity: PubChem BioAssay, several laboratories
Anthrax LF prot: anthrax lethal factor protease inhibition. multiplex microsphere protease cleavage assay, LF. inhibition, % at 10 µM. actives 0.12% (n = 360,000); further: plate controls were buffer without enzyme for full effect and enzyme alone for no effect
Target sequence (P15917 whole entry, looked up): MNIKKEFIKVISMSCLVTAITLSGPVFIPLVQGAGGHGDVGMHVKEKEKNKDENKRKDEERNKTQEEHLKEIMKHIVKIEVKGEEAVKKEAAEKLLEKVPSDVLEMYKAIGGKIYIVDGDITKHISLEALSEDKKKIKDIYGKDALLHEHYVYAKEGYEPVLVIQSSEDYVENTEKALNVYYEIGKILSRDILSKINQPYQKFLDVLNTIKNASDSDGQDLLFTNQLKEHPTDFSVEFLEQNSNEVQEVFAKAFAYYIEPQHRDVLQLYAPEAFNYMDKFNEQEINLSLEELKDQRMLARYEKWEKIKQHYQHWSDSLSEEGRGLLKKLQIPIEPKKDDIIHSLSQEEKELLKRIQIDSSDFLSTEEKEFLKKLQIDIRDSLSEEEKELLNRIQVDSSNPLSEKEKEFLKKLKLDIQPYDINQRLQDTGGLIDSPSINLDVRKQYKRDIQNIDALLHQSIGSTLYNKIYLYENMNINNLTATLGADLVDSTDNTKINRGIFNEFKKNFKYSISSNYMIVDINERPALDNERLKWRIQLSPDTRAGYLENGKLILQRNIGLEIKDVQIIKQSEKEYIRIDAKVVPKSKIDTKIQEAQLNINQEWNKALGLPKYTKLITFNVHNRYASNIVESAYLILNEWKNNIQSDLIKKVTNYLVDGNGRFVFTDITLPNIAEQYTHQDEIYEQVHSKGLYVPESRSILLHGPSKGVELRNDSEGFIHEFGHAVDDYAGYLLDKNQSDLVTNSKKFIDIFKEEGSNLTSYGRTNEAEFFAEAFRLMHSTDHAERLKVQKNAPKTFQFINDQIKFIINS
Vc quorum ag: quorum light induction in luxS cqsA deficient V. cholerae; activation, % at 18.7 µM; actives 0.16% (n = 350,000); V. cholerae BH1578 lux reporter, luminescence, 6 h; in the data active means activation mostly above about 9.7%, no sharp cut-off; inconclusive means no clear call, values can overlap the other calls; inactive means mostly below about 3.7%
BoNT-F LC inh: inhibitors of Botulinum neurotoxin F light chain protease | actives 0.22% (n = 360,000) | AID 588497 | Multiplex microsphere protease cleavage assay, flow cytometry | inhibition, % at 10 µM; in the data active means inhibition above about 35%, passing the limit was not always enough; inconclusive means no clear call, values can overlap the other calls; further: plate controls were buffer without enzyme for full effect and enzyme alone for no effect
Autofluor counter: flagged as autofluorescent in microsphere protease counterscreen; compound autofluorescence counterscreen, microsphere flow cytometry; active compounds read high; fluorescence intensity (no concentration beside the values); actives 3.1% (n = 360,000); in the data active means fluorescence intensity above about 16000; inconclusive means no clear call, values can overlap the other calls
BJeLR viability: kills HRASV12-expressing BJeLR cells; BJeLR (HRASV12) viability, CellTiter-Glo ATP luminescence, 48 h; inhibition, % (no concentration beside the values); actives 0.17% (n = 300,000); in the data active means inhibition above about 50%; inconclusive means no clear call, values can overlap the other calls
BoNT-A LC inh2: inhibitors of Botulinum neurotoxin A light chain protease | inhibition, % at 10 µM | multiplex microsphere protease substrate cleavage, flow cytometry | AID 588499 | actives 0.17% (n = 360,000); further: plate controls were buffer without enzyme for full effect and enzyme alone for no effect
* = called active by the depositor; i = inactive; ? = inconclusive; · = not tested or not shown. In the library only some 3.7% were active in any assay of this set; here they are far more common. Unless noted, no stated cut-off is given here; in the data, active means inhibition above about 30%; inconclusive means no clear call, values can overlap the other calls; inactive means below that.

SMILES	Anthrax LF prot	Vc quorum ag	BoNT-F LC inh	Autofluor counter	BJeLR viability	BoNT-A LC inh2
O=C(COc1ccccc1CNCc1ccccc1)Nc1ccccc1	-6	-1	-12	24425*	17	?
CC(C)CCC(CCN1CCCC1)c1ccc2c(c1)OCO2 (configuration not stated)	-7	i	-10	6219	2	0
CC(C)NC(=O)N(C)C[C@H]1Oc2ncc(Br)cc2C(=O)N([C@H](C)CO)C[C@@H]1C	-3	-1	-3	3333	·	0
CN(C)C(CNc1nnnn1-c1ccccc1)c1ccco1 (configuration not stated)	-3	11	-8	20446*	1	-1
O=C1C2CC=CCC2C(=O)N1c1ncn[nH]1 (configuration not stated)	-3	-2	2	16218*	-3	0
CCCc1cc(CN(C)C(=O)c2ccc(OC3CCN(C(C)=O)CC3)c(OC)c2)[nH]n1	-7	i	-1	3917	·	0
O=C(Cc1ccc(-n2c(=O)[nH]c3ccccc3c2=O)cc1)N1CCN(c2ccccc2)CC1	0	i	-7	7958	-5	1
O=C(NCCO)/C(=C\c1ccco1)NC(=O)c1cccs1	-7	0	5	3989	5	1
Cn1c(SCCCC(=O)c2ccccc2)nnc1-c1ccncc1	2	i	2	19499*	-6	?
COc1cccc2cc(C(C)=O)c(=O)oc12	1	i	-1	19894*	4	-1
CNC(=O)C1Cc2c(-c3ccc(Cl)cc3)ccnc2O1 (configuration not stated)	-2	-1	0	3603	·	0
CCCCSc1nc(N)c(C#N)c(-c2cccs2)c1C#N	-1	i	2	19876*	-5	3
Cn1c(SCC(=O)N2CCCCC2)nnc1-c1ccc(S(=O)(=O)N2CCOCC2)cc1	-4	1	-5	17538*	-1	-3
Cn1cc(CN2CCC(C(=O)NC(c3ccc(F)cc3)c3ccc4ccccc4n3)CC2)c2ccccc21 (configuration not stated)	-1	-1	-16	4176	·	0
Cn1cncc1C#Cc1ccc2c(=O)c3ccccc3oc2c1	-4	-11	0	2949	·	1
COc1ccc(CN(CCC(c2ccccc2)c2ccc(OC(C)C)cc2)C(=O)CCl)cc1OC (configuration not stated)	-1	i	-5	2435	68*	0
CS(=O)(=O)N(CC(=O)N1CCCC1)c1ccc(Cl)cc1Cl	21	0	4	2937	3	2
CC1CCCN(S(=O)(=O)Cc2ccc(Cl)cc2)C1 (configuration not stated)	-25	0	34	12216	5	28
COc1cc(S(=O)(=O)NCc2cccnc2)ccc1F	-4	11	0	21999*	-1	1
Cc1sc2nc(CN(Cc3ccccc3)C(=O)NC3CCCCC3)[nH]c(=O)c2c1C	5	-1	38*	4141	-6	4
CCOC(=O)CCC(=O)NCc1ccc2c(c1)cc(C)n2C	21	0	12	18146*	1	15
Cc1ccc(NC(=O)COc2ccc(S(=O)(=O)N3CCOCC3)cc2)cc1	-2	0	3	22684*	-6	1
Cc1nc(=O)c(-c2ccccc2)c(C)n1-c1ccc(C(=O)O)cc1	0	-11	-1	22979*	11	1
Cc1cc2cc(CN(CCCO)S(=O)(=O)c3cccc4nsnc34)c(=O)[nH]c2cc1C	2	0	2	22386*	-13	0
COc1cc(C2CC(c3cccs3)=NN2C(=O)CCl)ccc1OC(F)F (configuration not stated)	-4	i	8	5554	96*	1
SMILES	Anthrax LF prot	Vc quorum ag	BoNT-F LC inh	Autofluor counter	BJeLR viability	BoNT-A LC inh2
O=C(Nc1ccc(F)c(Cl)c1)c1cc(C2CCCN(C(=O)CCc3ccccc3)C2)on1 (configuration not stated)	-2	i	-2	2943	·	0
CCc1nc2c(OCc3ccc4c(c3)OCO4)cccn2c1N(C=O)Cc1ccc(OC)cc1	5	0	2	3733	·	0
O=C(NCc1cccc(Cl)c1)c1ccco1	0	0	-2	22733*	0	-1
COc1ccc(C2CC=C(C(C)=O)CN2S(=O)(=O)c2ccc(Cl)cc2)cc1 (configuration not stated)	0	·	-5	6451	·	-1
CSCCC(NS(=O)(=O)Cc1ccccc1)C(=O)NNc1ccccc1 (configuration not stated)	0	·	-1	5508	·	0
O=c1c2ccccc2cnn1-c1nc2ccccc2[nH]1	0	-2	1	2718	82*	0
O=C(c1ccccc1)N1N=C(C(F)(F)F)CC1(O)c1ccccc1 (configuration not stated)	38*	-1	-11	3136	-15	0
C=CC(=O)NC(NC(=O)C=C)c1ccc(Br)cc1	0	i	-4	21256*	0	?
Cc1ccc2c(c1)C1(SC(C)C(=O)N1c1ccc(Cl)cc1)C(=O)N2 (configuration not stated)	0	·	-4	5773	·	0
CC(=O)c1ccc(Sc2ccccc2)cc1	0	-6	4	22491*	-2	2
O=C(Nc1ccc(F)cc1F)c1ccc(-n2cncn2)nc1	-4	-1	0	21818*	5	?
CCc1nc2ccc(C(=O)NCc3cccs3)cn2c1N(CC)Cc1cccc(Br)c1	-3	-1	-1	3074	·	0
Cc1cc(C)c(S(=O)(=O)N2C[C@H]3CON(C)[C@H]3C[C@H]2c2ccc(N3CCCCC3)cc2)c(C)c1	-21	·	13	34680*	·	-11
N#CC1(Nc2ccc([N+](=O)[O-])cc2)CCCC1	4	·	-4	4265	·	0
COc1cccc(CN2CCC2(C)C(=O)Nc2cccc(Oc3ccccc3)c2)c1OC (configuration not stated)	-9	i	-10	3916	·	0
O=S1(=O)C[C@@H](N2CCN(c3ccccn3)CC2)[C@H](COCc2ccccc2)N1	-3	0	-6	3035	·	0
CC(=O)c1nc2ccccc2n1S(=O)(=O)c1ccc(Cl)cc1	0	0	-13	18292*	-31	?
CCn1ncc(C2=NOC(C(=O)Nc3cnn(C45CC6CC(CC(C6)C4)C5)c3)C2)c1C (configuration not stated)	-1	0	1	21886*	-3	2
Cn1nc(-c2ccc(N3CCCCC3)c(NC(=O)c3ccco3)c2)c2ccccc2c1=O	-2	i	-2	23305*	-17	?
CC(=O)Nc1ccc(C(=O)N2CCCCC2c2cc(C(=O)NC(C)C)no2)cc1 (configuration not stated)	-1	0	4	4057	·	0
CCc1c(C)c(C#N)c2nc3ccccc3n2c1NCCN(C)C	-7	0	7	17739*	1	7
O=C1CSc2ccccc2N1Cc1ccc(F)cc1	-4	0	14	21142*	-2	6
O=c1[nH]c(=O)n([C@H]2C[C@H](O)[C@@H](CO)O2)cc1F	-6	i	-13	5542	93*	0
CCOC(=O)c1ccc(NC(=O)C23CCC(C)(C(=O)O2)C3(C)C)cc1 (configuration not stated)	-2	-6	0	16270*	1	0
COC(=O)c1ccc(NC(=O)c2ccccc2SC)cc1	-2	i	-2	16827*	8	-3
